Assay outcomes deposited in PubChem BioAssay by National Center for Advancing Translational Sciences (NCATS).
TrxR1 substrate – qHTS Assay for Substrates of Mammalian Selenoprotein Thioredoxin Reductase 1 (TrxR1): qHTS | purified TrxR1 substrate turnover, NADPH consumption readout | Potency, µM (doses to about 114 µM) | actives 0.01% (n = 390,000) | AID 588456, 2011; further: nearly all actives have a fitted effect of over 50% in size
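Rat TrxR1, dispensed at 90 nM, was prereduced with 400 uM NADPH (final) for 5 min at ~22 deg C, then incubated with compound 15 min before 400 uM selenite. A first-read NADPH fluorescence drop versus no-compound background flagged substrates.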
GALK inhibitor – qHTS Assay for Inhibitors of Human Galactokinase (GALK). Potency, µM (doses to about 57.5 µM), actives largely listed as inhibitors. Purified GALK, Kinase-Glo residual ATP luminescence. actives 0.007% (n = 270,000). AID 1868, 2009. P51570
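Human GALK (5 nM) with 35 uM ATP and 100 uM galactose in 20 mM HEPES pH 8.0, 5 mM MgCl2, 60 mM NaCl, 1 mM DTT, 0.01% BSA. After 1 h at room temperature, leftover ATP was read by Kinase-Glo Plus luminescence.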
KAT2A inh – qHTS Assay for Inhibitors of GCN5L2 | Histone acetyltransferase KAT2A (Homo sapiens), Q92830 | GCN5L2 HAT assay, ThioGlo1 CoA-SH fluorescence | Potency, µM (top dose mostly 58.9 µM), actives largely listed as inhibitors | actives 0.21% (n = 390,000) | AID 504327, 2011
Target sequence (Q92830 whole entry, looked up): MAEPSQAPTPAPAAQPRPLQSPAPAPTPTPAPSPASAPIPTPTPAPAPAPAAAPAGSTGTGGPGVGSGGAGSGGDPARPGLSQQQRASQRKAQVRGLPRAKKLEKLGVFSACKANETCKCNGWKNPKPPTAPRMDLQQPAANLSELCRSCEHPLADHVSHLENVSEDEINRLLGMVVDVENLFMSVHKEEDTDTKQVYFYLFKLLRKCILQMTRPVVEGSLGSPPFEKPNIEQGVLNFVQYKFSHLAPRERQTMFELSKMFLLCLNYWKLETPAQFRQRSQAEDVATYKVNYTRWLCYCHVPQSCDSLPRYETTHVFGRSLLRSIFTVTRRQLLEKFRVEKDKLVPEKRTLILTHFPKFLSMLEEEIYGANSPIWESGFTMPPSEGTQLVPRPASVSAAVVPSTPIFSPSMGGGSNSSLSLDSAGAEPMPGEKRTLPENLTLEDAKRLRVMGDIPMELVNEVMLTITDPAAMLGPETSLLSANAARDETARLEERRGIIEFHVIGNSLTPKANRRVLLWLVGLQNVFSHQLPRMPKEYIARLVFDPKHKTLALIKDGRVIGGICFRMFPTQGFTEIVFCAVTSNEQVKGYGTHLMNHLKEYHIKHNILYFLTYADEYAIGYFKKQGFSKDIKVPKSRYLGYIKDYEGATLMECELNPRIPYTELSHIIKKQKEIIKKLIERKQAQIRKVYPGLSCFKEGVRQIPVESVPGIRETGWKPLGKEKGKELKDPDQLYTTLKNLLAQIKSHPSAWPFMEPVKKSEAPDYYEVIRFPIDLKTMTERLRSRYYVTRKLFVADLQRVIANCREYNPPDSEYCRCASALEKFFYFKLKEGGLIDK
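Titration-based screen in which CoA formation is detected via maleimide probe ThioGlo1 (50uM) turning fluorescent on thiol reaction; substrates H3(1-25) 75uM and acetyl-CoA 70uM, GCN5L2 20nM, 20 min incubation at room temperature.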
Pin1 inh – qHTS Assay to Find Inhibitors of Pin1 | Pin1 FP peptide displacement, HiFluor488, 10 min | AID 504891, 2011 | actives 0.009% (n = 390,000) | Potency, µM (titrated, usually from 115 µM), usual class: inhibitors | Peptidyl-prolyl cis-trans isomerase NIMA-interacting 1 (Homo sapiens), Q13526; active means well fitted inhibition curve with a large enough effect in the polarisation, with a control signal flat, not every such curve was filed as active; inconclusive means small, poorly fitted or top-dose-only effect, or effect the other way, or a change in a side signal; inactive means no such curve, though single readings can be large or run the other way; the % refers to the polarisation
rTrxR1 inhibitor – qHTS Assay for Inhibitors of Mammalian Selenoprotein Thioredoxin Reductase 1 (TrxR1): qHTS; Thioredoxin reductase 1, cytoplasmic (Rattus norvegicus), O89049; recombinant rTrxR1, NADPH fluorescence consumption, selenite substrate; Potency, µM (doses to about 114 µM), most hits filed as inhibitors; actives 1% (n = 390,000); AID 588453, 2011; further: nearly all actives have a fitted effect of over 65% in size
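Rat TrxR1 (90 nM in the dispensed reagent) was pre-reduced with 400 uM NADPH for 5 min at room temperature, then incubated with compound for 15 min. After 400 uM selenite was added, NADPH fluorescence (Ex 340/Em 450 nm) was followed for 8 min.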
Giardia kill – Small Molecules that selectively kill Giardia lamblia: qHTS. Giardia lamblia trophozoite viability. activity change, % at 7.66 µM, hits read low. actives 0.15% (n = 340,000); in the data active means activity change below about -80%; inconclusive means between about -30% and that limit;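 further: parasites exposed to compound for two days anaerobically before the ATP read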
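Compounds were tested on trophozoites seeded at 100 cells/well and held 48 hrs at 37 deg C anaerobically. An ATP-based luminescent kit measured the remaining live cells.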
A number is an active result; i = inactive; ? = inconclusive; nt = not tested or not shown; ! = a repeat was not active; [ ] = dose if it differs, or a comment. The list is not random: actives were taken first. Their share in the collection is about 1.3%. Unless noted, the call rests on the fitted dose curve; in most records, active means well fitted curve in the direction sought with a large enough effect; inconclusive means small, poorly fitted or top-dose-only effect, or another doubt; inactive means no such curve, though single readings can be large; an effect the other way counts as inactive or inconclusive.

SMILES	TrxR1 substrate	GALK inhibitor	KAT2A inh	Pin1 inh	rTrxR1 inhibitor	Giardia kill
O=C(Nc1ncc2c(n1)-c1ccccc1CC2)c1cccc(Cl)c1	i	i	3.2µM	i	i	i
Cc1ccc(C(=O)Oc2oc(-c3ccco3)nc2C=Nc2ccc(Cl)cc2)cc1	i	i	i	i	1.78µM	i
CCOc1ccc(-n2c(SC(C)C(=O)OC)nc3c([nH]c4ccccc43)c2=O)cc1 (stereo not given)	i	nt	i	i	i	nt
O=C(c1ccc(-c2ccc([N+](=O)[O-])cc2)o1)N1CCCCC1	i	i	i	i	?	i
CC(=O)NC1=CC(=O)c2nonc2C1=O	7.1µM	nt	nt	nt	?	i
Cc1ccccc1OCC(=O)Nc1ccc(-c2nc3cc(Cl)cc(Cl)c3o2)cc1	i	nt	i	i	i	nt
O=C(/C=C/c1ccc(Cl)cc1)c1cccnc1	i	i	i	i	32µM	i
CNc1nnc(SCC(=O)N2c3ccccc3NC(=O)CC2C)s1 (stereo not given)	i	nt	i	i	i	i
O=C(O)C1Nc2c(C(=O)N3CCOCC3)cccc2C2C=CCC12 (stereo not given)	i	i	i	?	1.58µM	i
COc1ccc2nc(C)cc(N/N=C/c3ccc(F)cc3)c2c1	i	nt	i	i	i	-81
CCN(C(=O)CSc1nnc(-c2cc(OC)c(OC)c(OC)c2)o1)c1ccccc1	i	nt	i	?	45µM	nt
CC(=O)c1cccc(OCC(=O)N(CCC2=CCCCC2)c2c(N)n(Cc3ccccc3)c(=O)[nH]c2=O)c1	i	nt	nt	i	i	i
CC(C)(C)c1ccc(C(=O)CC(Sc2ccc(Cl)cc2)C(=O)O)cc1 (stereo not given)	i	i	i	i	56.2µM	i
CC(C)NC(=O)c1cc(-c2ccco2)nn1-c1ccc(Cl)cc1	i	i	?	i	20µM	i
Cc1oc(-c2ccc(Cl)cc2)nc1CS(=O)CC(=O)NCc1ccccn1 (stereo not given)	i	i	i	i	18µM	i
O=C1C[C@H](c2ccc3ccccc3c2)N1S(=O)(=O)c1ccccc1[N+](=O)[O-]	i	nt	nt	i	?	i
COCc1[nH]c(=S)c(C#N)cc1C(=O)OC	i	i	i	?	14.1µM	i
CC(C)Oc1cccc(C(=O)NC(=S)Nc2cccnc2)c1	i	i	i	i	22µM	i
CCOC(=O)C1CCCN(C(=O)c2cc(-c3ccncc3)nc3ccccc23)C1 (stereo not given)	i	nt	i	i	i	i
Cn1nnnc1Sc1ncnc2scc(-c3ccccc3C#N)c12	nt	nt	nt	i	nt	nt
CCCc1cc(CN2CCOCC2)c(O)c(CN2CCOCC2)c1O	i[11.4 µM]	nt	nt	i	1.6µM	i
COc1ccc(C(=O)COC(=O)Cn2nnc3ccccc32)cc1Br	i	i	i	i	i	i
O=C(OCc1ccco1)c1ccc(S(=O)(=O)N2CCCCC2)cc1	i	i	?	i	17.8µM	i
CCOC(=O)C1Nc2ccc(C(=O)O)cc2C2C=CCC12 (stereo not given)	i	i	i	?	11.2µM	i
O=C(NCc1ccccc1)C1(C(F)(F)F)C/C(=C\Cc2ccccc2)CCCO1 (stereo not given)	i	nt	nt	i	i	i
SMILES	TrxR1 substrate	GALK inhibitor	KAT2A inh	Pin1 inh	rTrxR1 inhibitor	Giardia kill
O=C(CSc1nnc(-c2ccccn2)o1)Nc1ccccc1F	i	i	i	i	i	i
CC(C)C(Cl)=NOC(=O)Nc1ccc(S(N)(=O)=O)cc1	i[11.4 µM]	nt	nt	i	0.79µM	i
COc1cccc(C2c3c(ncn(-c4ccccc4Cl)c3=N)Oc3ccc4ccccc4c32)c1 (stereo not given)	nt	nt	nt	i	nt	nt
O=C1CN(CC(=O)N2CCCCC2)c2ccccc2O1	i	i	i	i	25µM	i
Cc1cc2cc(CNC(=O)c3ccc(Br)o3)ccc2n1C	i	i	i	nt	8.9µM	i
Cc1cc(C)cc(OCCOCCn2c(-c3ccc(Cl)cc3)nc3ccccc3c2=O)c1	?	nt	i	i	?	nt
CS(=O)(=O)C1=NSC2=NC(=O)/C(=C\c3ccc(OS(=O)(=O)c4ccccc4)cc3)C(=N)N21	i	?	?	i	i	i
CC(=O)Nc1ccc(NC(=O)c2csnn2)cc1	i	nt	i	?	i	nt
Cn1c(=O)n(C)c2cc(NC(=O)CCl)ccc21	i	i	i	i	50µM	i
CCc1ccc(-c2nc(CS(=O)CC(=O)NCc3ccccc3)c(C)o2)cc1 (stereo not given)	i	i	i	i	32µM	i
COC(=O)CNC(=O)C1Nc2ccc(OC(F)(F)F)cc2C2C=CCC12 (stereo not given)	i	nt	nt	i	i	i
CCC/C=C1/CCCOC(C(=O)NCCN2CCOCC2)(C(F)(F)F)C1 (stereo not given)	i	nt	nt	i	i	i
COc1ccc(OC)c(NC(=O)CSc2ccc(-c3ccco3)nn2)c1	i	i	i	?	4µM	i
Cc1ccc(Nc2ccc(N3CCN(C(=O)c4ccc([N+](=O)[O-])cc4Cl)CC3)nn2)cc1	i	nt	i	i	i	nt
COc1ccc(NC2=CC(c3ccc(OC)c(OC)c3)N(c3ccc(OC)cc3)C2=O)cc1 (stereo not given)	i	nt	i	i	?	i
CCNc1ncc2ncc(=O)n(CCOC)c2n1	nt	nt	i	nt	nt	nt
Cc1ccc(NS(=O)(=O)c2ccc3c(c2)CCN(C(=O)C(F)(F)F)C3)cc1C	nt	nt	nt	i	nt	nt
NS(=O)(=O)c1ccc(NC2=CC(c3ccc([N+](=O)[O-])cc3)N(c3ccc(S(N)(=O)=O)cc3)C2=O)cc1 (stereo not given)	i	i	i	i	50µM	i
CCCCN(C(=O)c1c(CC)noc1C)c1c(N)n(CCCC)c(=O)[nH]c1=O	i	nt	i	i	i	i
Cc1ccc(/C=C/S(=O)(=O)NCC(=O)OCC(=O)Nc2c(F)cccc2F)cc1	i	nt	i	i	31.6µM	i
CC(C)(C=O)C1=CC(=O)c2ccccc2C1=O	i	i	i	i	45µM	i
COc1cc2nc(N3CCCN(C)CC3)nc(NC3CCN(C)CC3)c2cc1OC	i	nt	nt	nt	?	nt
CN(C)S(=O)(=O)c1cc(NC(=O)COC(=O)/C=C/c2ccco2)ccc1Cl	i	i	i	?	3.5µM	i
COc1cccc(OCc2cc(C3Nc4ccccc4C(=O)N3Cc3ccco3)ccc2OC)c1 (stereo not given)	i	i	i	i	?	i
COC(=O)c1sc(N)c(C(=O)OC)c1COC(=O)c1c(C)noc1C	i	i	i	i	i	i
